About 3,200 (25%) of roughly 13,000 compounds showed an effect of 50% or more. Some of the results follow.
Each compound was assayed on P. falciparum stage V gametocytes. Conditions: 48 h, 5 µM; inhibitor.
Parameters: BacTiter-Glo ATP luminescence viability of purified stage V gametocytes in 384-well plates, per cent inhibition versus DMSO

SMILES	% Inhibition [%]
Cc1cc(NC2CCN(CC3CCCCC3)C2)nc(Nc2ccc(Cl)cc2)n1 (centres unmarked) [TCMDC-137018]	51.98
CNC(=O)Cc1ccc(C(=O)Nc2cccc(-c3csc(-c4nc5ccccc5[nH]4)c3)c2)cc1 [TCMDC-132395]	-10.74
COc1ccccc1N(C)CCNc1cc(C)nc(Nc2ccccc2)n1 [TCMDC-133455]	-20.01
CNCC(O)c1cc(Cl)c(Cl)cc1C (centres unmarked) [TCMDC-131255]	13.21
Cc1cc(F)ccc1N(c1nc(-c2cc(Cl)ccc2Cl)cs1)C1CCNC1 (centres unmarked) [TCMDC-136653]	19.89
CCOC(=O)c1[nH]c(-c2cccnc2)nc1NC(=S)NCc1ccccc1 [TCMDC-138784]	-4.964
CC(C)=CC1C(C(=O)n2c(N)nc3ccccc32)C1(C)C (centres unmarked) [TCMDC-131688]	3.871
Cc1nc2nc(N)nc(N)c2c(C)c1Cc1cccc(F)c1 [TCMDC-137652]	-9.941
CCN1CCN(c2cc(C)c3cc(NC(=O)C=Cc4cccc(OC)c4OC)ccc3n2)CC1 [TCMDC-123803]	-23.17
Fc1ccc(Nc2ccnc3cc(-c4ccc(CN5CCOCC5)o4)ccc23)c(Cl)c1 [TCMDC-138450]	-9.806
O=C(Nc1cc(F)cc(F)c1)N1CCOC(CCN2CCC(c3ccccc3)CC2)(c2ccc(Cl)c(Cl)c2)C1 (centres unmarked) [TCMDC-135333]	17.76
COc1cccc(OC2CCN(C(=O)c3cc(C(C)(C)C)nn3Cc3ccccc3)CC2)c1 [TCMDC-134143]	-6.866
CN1C(=O)C(=O)N(CCCCCON=C(N)N)C1=S [TCMDC-139249]	12.53
O=C(NCC1CCC(C(=O)NC2CCCc3ccccc32)CC1)c1ccc(O)c(-c2ccc(Cl)c(Cl)c2)c1 (centres unmarked) [TCMDC-140891]	17.3
CC[C@H](C)CNC(=O)c1cncc(-c2ccc(CNC3CCCC3)cc2)c1 [TCMDC-134232]	8.826
CCC(N)(C#Cc1ccc(-c2c(C)[nH]c(C)c(Br)c2=O)cc1)CC [TCMDC-134693]	83.96
Cc1cc(N[C@@H](CC(C)C)C(=O)NCCOc2ccccc2)nc(NCCc2ccc(F)cc2)n1 [TCMDC-134795]	47.6
CCn1c(-c2nonc2N)nc2cnc(Oc3cccc(NC(=O)c4ccc(OCCCN5CCCCC5)cc4)c3)cc21 [TCMDC-135764]	-4.348
Cc1ccc(CNc2ccc3ncc(-c4cccc(C(=O)NCCN(C)C)c4)n3n2)c(C)c1 [TCMDC-136684]	104.7
O=C(Nc1ccc(OC2CCN(Cc3ccc(F)cc3)C2)c(Cl)c1)c1cccs1 (centres unmarked) [TCMDC-133757]	50.68
CCc1c(CCNCCCCCCNCCc2ccc(OC)c(OC)c2CC)ccc(OC)c1OC [TCMDC-132047]	111.8
CC(C)(C)OC(=O)Cn1cnc2cc(NC(=O)c3cc([N+](=O)[O-])cc([N+](=O)[O-])c3)ccc21 [TCMDC-131910]	-17.84
Cc1cccc(Nc2nccc(NCC(O)c3ccc(C(F)(F)F)cc3)n2)c1 (stereo not drawn) [TCMDC-136592]	-12.82
O=C(/C=C/c1ccc(Cl)c(Cl)c1)NC1CCC(CN2CCC(c3cc4ccccc4[nH]3)CC2)CC1 (centres unmarked) [TCMDC-140236]	9.147

SMILES	% Inhibition [%]
N#Cc1ccc2c(c1)CCN(CCC1CCC(NC(=O)/C=C/c3ccc4[nH]ccc4c3)CC1)CC2 (centres unmarked) [TCMDC-139666]	5.34
Cc1c(Cl)cccc1S(=O)(=O)N1CCCCC(c2ccc(C(F)(F)F)cc2)=N1 [TCMDC-134534]	-14.43
CCCCCc1cnc2nc(N)nc(N)c2c1C [TCMDC-137717]	7.113
NC1CCN(c2nc(NCCc3ccc(O)cc3)nc(NCc3ccccc3-c3ccccc3)n2)CC1 [TCMDC-133441]	29.52
CC(=O)Nc1ncc(C(=O)Nc2cccc(-c3cccc(-c4nc5c(C)cccc5[nH]4)c3)c2)s1 [TCMDC-136920]	35.18
O=C(Nc1nc(-c2ccccn2)cs1)c1ccc(S(=O)(=O)N2CCc3ccccc32)cc1 [TCMDC-125432]	10.03
O=C(/C=C/c1cccc(OC(F)(F)F)c1)NCCCCCN1CCC(c2c[nH]c3ccccc23)CC1 [TCMDC-139190]	-40.78
CC(C)CSc1cc(C(=O)Nc2cc(Cl)ccc2O)ccn1 [TCMDC-138874]	-25.81
COc1cccc(CN2CCCC(OC(c3ccccc3)c3ccccc3)C2)c1O (centres unmarked) [TCMDC-136385]	-25.83
O=S(=O)(NCCN1CCCC1)c1cccc(-c2cccc(CNCc3ccsc3)c2)c1 [TCMDC-132277]	89.41
CCNc1cc(C(=O)N[C@@H](Cc2ccccc2)[C@H](O)CNC2CCCC2)cc(N2CCCC2=O)c1 [TCMDC-138844]	16.89
Cc1[nH]c(C)c(C2CCC(c3ccc(Cl)cc3)CC2)c(=O)c1Cl (centres unmarked) [TCMDC-137423]	63.6
CN(C)Cc1ccc(-c2ccc3ccnc(N)c3c2)cc1 [TCMDC-136790]	60.33
O=C(O)C(F)(F)F.c1ccc(CNCc2ccc(-c3ccc(-c4nc5ccccc5[nH]4)cc3)cc2)cc1 [TCMDC-132711]	-28.39
C=CCc1ccccc1OCC(O)CN(C1CCCCC1)C1CCCCC1 (centres unmarked) [TCMDC-123906]	-42.05
NC(N)=Nc1nc(-c2cccc(NC(=O)NCc3ccc(OC(F)(F)F)cc3)c2)cs1 [TCMDC-139556]	86.49
COc1cccc2cc(C(=O)N[C@@H](CC(C)C)C(=O)N[C@H](/C=N/NC(=O)c3ccccc3)Cc3cnc[nH]3)oc12 [TCMDC-135820]	40.86
N=C(N)c1ccc(Nc2nc(Nc3ccc(-c4ccccc4)cc3)ncc2[N+](=O)[O-])cc1 [TCMDC-136145]	99.81
COc1ccc(C(=O)Nc2cc(Br)c3c(c2)CNCC3)cc1Br [TCMDC-139727]	19.9
Fc1ccc2nc(-c3ccc(-c4ccc(CNCC5CCCO5)cc4)s3)[nH]c2c1 (centres unmarked) [TCMDC-133100]	-65.64
Cc1cccc2c(C3CCN(CC4CCC(NC(=O)/C=C/c5ccc(Cl)c(Cl)c5)CC4)CC3)c[nH]c12 (centres unmarked) [TCMDC-139639]	73.81
O=C(Nc1ccnc2ccccc12)NC1CCN(Cc2ccccc2)CC1 [TCMDC-139643]	-13.5
Cn1cccc1CCNCc1ccc(-c2cccc(-c3nc4cc(F)ccc4[nH]3)c2)cc1.O=C(O)C(F)(F)F [TCMDC-132684]	7.89
CCOC(=O)c1ccc(NC(=O)Nc2cccc(-c3cccc(-c4nc5ccccc5[nH]4)c3)c2)cc1 [TCMDC-133263]	2.081

SMILES	% Inhibition [%]
CNC(=O)c1ccccc1Nc1nc(Nc2ccc(N3CCOCC3)cc2)ncc1Cl [TCMDC-134144]	-63.52
Brc1ccsc1-c1nc(NC2CCN(Cc3ccccc3)CC2)no1 [TCMDC-134188]	10.75
Cc1cccc(Nc2nc(C)cc(N3CCCN(CC4CCCCC4)CC3)n2)c1 [TCMDC-137025]	-12.77
Cc1[nH]c(C)c(-c2ccc(Oc3cccc(OC(F)(F)F)c3)cc2)c(=O)c1Cl [TCMDC-137389]	30.57
NC(N)=Nc1nc(-c2cccc(NC(=O)NCCc3c[nH]c4ccc(OCc5ccccc5)cc34)c2)cs1 [TCMDC-139557]	-16.48
Cc1csc(-c2nc(NCCc3c(C)noc3C)ncc2-c2ccsc2)n1 [TCMDC-125354]	34.89
CCN(c1ccccc1)S(=O)(=O)c1ccc(NC(=O)c2cc(-c3cc(C)ccc3O)n[nH]2)cc1 [TCMDC-124308]	51.8
CC(C)c1ncc(-c2ccncc2)c(C2CCC(CNC(=O)c3ccncc3)CC2)n1 (centres unmarked) [TCMDC-124824]	1.29
COc1cc2nc(N3CCC(CNC(=O)c4ccc(-c5ccc(C(=O)N(C)C)cc5O)cc4)CC3)nc(N)c2cc1OC [TCMDC-138752]	72.56
C(=N\Nc1nccc2sc(-c3ccccc3)cc12)/c1cccnc1 [TCMDC-135190]	-94.18
O=C(Nc1ccc(S(=O)(=O)N2CCCCCC2)cc1)c1cc(-c2ccccc2O)n[nH]1 [TCMDC-125203]	-36.28
COc1cc(C=CC(=O)N2CCC(CN3CCC(c4c[nH]c5ccccc45)CC3)CC2)ccc1O [TCMDC-139913]	-95.05
Cc1ccc(C(C)C)c(Oc2cnc(NC(CO)c3ccccc3)nc2N)c1 (centres unmarked) [TCMDC-135558]	13.9
CN(C)c1ccc2c(c1)Sc1cc(N(C)C)ccc1N2C(=O)CCCC(=O)O [TCMDC-125778]	104
CC(=O)N(C)c1ccc(C(=O)Nc2cccc(-c3cccc(-c4nc5ccc(C(F)(F)F)cc5[nH]4)c3)c2)cc1 [TCMDC-136849]	-19.52
Oc1ccc2[nH]c(-c3ccc(OC(F)(F)F)cc3)nc2c1CNC1CCCC1 [TCMDC-136530]	-82.26
CNC(=O)c1cnc(Nc2ccc(OCC(O)CN(C)C)cc2)nc1Nc1cccc(OC)c1 (stereo not drawn) [TCMDC-141387]	95.62
CC(Sc1nc2sccc2c(=O)n1C)C(=O)Nc1ccc2c(c1)OCO2 (centres unmarked) [TCMDC-125026]	100.7
CCOc1ccc2nc(NC(=O)c3csnn3)sc2c1 [TCMDC-125075]	43.02
O=C(Nc1ccc(Cl)cc1)c1cc(Cl)ccc1NC(=O)C1(c2ccc(Cl)cc2)CCCC1 [TCMDC-136643]	-21.36
Cc1noc(C)c1C(=O)N1CCCC(c2[nH]c3c(C)cccc3c2-c2ccncc2)C1 (centres unmarked) [TCMDC-125361]	56.42
Cc1cc(Nc2ccc(Oc3ccc(Cl)cc3)cc2)nc(N)n1 [TCMDC-138073]	-5.729
Cc1ccc(-n2nc(-c3ccccc3)c3cc(C(=O)NCCN)sc32)cc1 [TCMDC-124776]	110.1

Reference: article PMC4552634, “A New Set of Chemical Starting Points with Plasmodium falciparum Transmission-Blocking Potential for Antimalarial Drug Discovery” (PLoS ONE, 2015)
